Sampled rows, rich in hits. Any-hit rate of the full collection: about 4.7%.
Mtb FBA inh: Mtb fructose-bisphosphate aldolase inhibition; P9WQA3; purified M. tuberculosis FBA, fluorescence read-out; inhibition, % at 1 µM; 360,000 tested, 2.3% active; in the data active = inhibition above about 27%
CCHFV vOTU inh: CCHFV vOTU protease inhibition; Pep-AMC fluorescence; inhibition, % at 11.5 µM; 370,000 tested, 0.55% active
GDH-TPI counter-1: GDH-TPI coupled enzyme inhibition counter-screen; 360,000 tested, 1.2% active; AID 588335; GDH-TPI coupled enzyme counterscreen, NADH absorbance; inhibition, % at 4.8 µM
VHR inh abs: blocks human VHR1 dual specificity phosphatase; recombinant VHR phosphatase, pNPP absorbance; inhibition, % at 13.3 µM; 290,000 tested, 0.52% active; AID 1654; in the data active = inhibition above about 50%
3CLpro inhibitor: SARS-CoV 3CLpro protease inhibition; recombinant SARS-CoV 3CLpro, quenched FRET peptide cleavage; P0C6X7; 290,000 tested, 0.14% active; AID 1706; inhibition, % at 6 µM; in the data active = inhibition above about 12%
RecA splice inh: blocks M. tuberculosis RecA intein splicing; P9WHJ3; cell-free RecA intein splicing, fluorescence; inhibition, % (no concentration beside the values); 290,000 tested, 0.75% active; in the data active = inhibition above about 30%
Target sequence (P9WHJ3 whole entry, looked up, canonical isoform): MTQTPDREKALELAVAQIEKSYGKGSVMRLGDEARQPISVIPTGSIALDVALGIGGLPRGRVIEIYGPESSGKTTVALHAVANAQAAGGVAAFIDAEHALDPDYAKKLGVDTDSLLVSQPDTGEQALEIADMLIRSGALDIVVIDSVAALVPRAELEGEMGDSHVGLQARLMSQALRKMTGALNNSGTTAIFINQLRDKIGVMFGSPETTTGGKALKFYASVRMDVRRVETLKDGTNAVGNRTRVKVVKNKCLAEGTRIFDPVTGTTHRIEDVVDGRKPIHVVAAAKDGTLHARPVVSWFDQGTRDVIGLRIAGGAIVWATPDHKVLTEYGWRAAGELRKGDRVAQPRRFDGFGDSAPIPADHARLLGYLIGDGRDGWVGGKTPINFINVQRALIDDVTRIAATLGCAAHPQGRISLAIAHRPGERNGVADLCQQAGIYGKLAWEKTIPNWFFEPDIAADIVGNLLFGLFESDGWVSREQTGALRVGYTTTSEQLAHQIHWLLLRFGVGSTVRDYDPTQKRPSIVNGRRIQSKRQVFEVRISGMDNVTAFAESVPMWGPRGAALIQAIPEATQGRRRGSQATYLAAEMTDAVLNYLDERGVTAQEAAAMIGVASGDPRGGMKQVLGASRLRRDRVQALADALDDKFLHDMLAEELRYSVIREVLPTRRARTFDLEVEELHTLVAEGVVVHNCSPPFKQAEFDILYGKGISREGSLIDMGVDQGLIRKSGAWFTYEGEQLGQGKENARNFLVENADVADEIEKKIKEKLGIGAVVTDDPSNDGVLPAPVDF
Mtb FBA confirm: Mtb FBA inhibition, confirmed | shares compounds with Mtb FBA inh | purified M. tuberculosis FBA, fluorescence read-out | inhibition, % at 1 µM | 5,600 tested, 78% active | AID 651616; in the data active = inhibition above about 27%
GDH-TPI counter-2: counter-screen for M. tuberculosis FBA inhibitors: GDH-TPI coupled enzyme inhibition; shares compounds with Mtb FBA inh; GDH-TPI coupled enzyme counterscreen, fluorescence; inhibition, % at 1 µM; 5,600 tested, 81% active; AID 652141; in the data active = inhibition above about 10%
Large screens that a line does not name were inactive (follow-up assays come after a bar, where shown). Cut-off read from the data, not from the text of the source, unless noted: active = inhibition above about 30%; inactive = the rest.

Clc1ccc2nc(-c3ccc(Cl)nc3)[nH]c2c1	Mtb FBA inh 36 | Mtb FBA confirm 107 | GDH-TPI counter-2 82
CC(C)(C)CC(C)(C)Nc1c(-c2ccc(O)cc2)nc2cnccn12	Mtb FBA inh 59.2 (no result: VHR inh abs) | Mtb FBA confirm active | GDH-TPI counter-2 active
CN1N=C(C(F)(F)F)CC1=O	none
O=C(NNCc1ccc(O)cc1)c1ccccc1Cl	none
Cc1ccc(NC(=O)N2CCC(N(C)CCC(C)C)CC2)cc1F	none (no result: Mtb FBA inh, GDH-TPI counter-1, VHR inh abs, 3CLpro inhibitor, RecA splice inh)
Nc1ccc2nc(-c3ccc(Cl)cc3)[nH]c2c1	Mtb FBA inh 87 (no result: 3CLpro inhibitor) | Mtb FBA confirm 168 | GDH-TPI counter-2 127
CSc1ccc(S(=O)(=O)N(CC(=O)NCc2ccccn2)c2ccc(C)cc2)cc1	Mtb FBA inh 76.9 | Mtb FBA confirm 180.7 | GDH-TPI counter-2 141.2
Cc1noc2c1C(c1ccc(N(C)C)cc1)C1=C(CC(C)(C)CC1=O)N2 (stereo unspecified)	none
C#CCNC(=O)C[C@@H]1C[C@@]2(C(=O)OCC)CCCC=C2N(CCC2=CCCCC2)C1=O	none (no result: Mtb FBA inh, GDH-TPI counter-1, VHR inh abs, 3CLpro inhibitor, RecA splice inh)
COc1ccc(C(=O)Nc2ccc(-c3nnn(CC(=O)NCc4ccco4)n3)cc2)cc1	none (no result: RecA splice inh)
COc1ccc(-c2nc(-c3ccccc3)c(-c3cccs3)[nH]2)cc1OC	Mtb FBA inh 49.5 | Mtb FBA confirm inactive | GDH-TPI counter-2 inactive
CC(=O)C1(C(=O)N2CCOCC2)CC(c2ccccc2C(F)(F)F)=NO1 (stereo unspecified)	none (no result: Mtb FBA inh, GDH-TPI counter-1, VHR inh abs, 3CLpro inhibitor, RecA splice inh)
COc1cccc(/C(O)=C2/C(=O)C(=O)N(CCN3CCOCC3)C2c2cccnc2)c1 (stereo unspecified)	none
CC(C)(C)S(=O)(=O)/C(C#N)=C/c1cccn1S(=O)(=O)c1ccccc1	none (no result: VHR inh abs, 3CLpro inhibitor, RecA splice inh)
CN(C)c1nnc(-c2ccc(Cl)cc2)o1	Mtb FBA inh 66 | Mtb FBA confirm active | GDH-TPI counter-2 active
CCc1cc(=O)oc2cc(C)cc(OC(C)C(=O)NCCN3CCOCC3)c12 (stereo unspecified)	Mtb FBA inh 44 | Mtb FBA confirm inactive | GDH-TPI counter-2 inactive
CCc1noc(C)c1C(=O)N1CCSC1=Nc1cccc(Cl)c1C	none
CCOC(=O)C(C)Oc1ccc2c(CC)cc(=O)oc2c1C (stereo unspecified)	Mtb FBA inh 31.3 | Mtb FBA confirm 74.3 | GDH-TPI counter-2 72.0
COc1ccc(OC)c(Cc2nnc(CCC(=O)NC3CCCCC3)o2)c1	none
C#CCSc1nnc(-c2c[nH]c3ccccc23)n1C	none
Cc1cc(=O)oc2cc(NC(=O)Cc3ccccc3)ccc12	Mtb FBA inh 79.8 | Mtb FBA confirm active | GDH-TPI counter-2 185.4
COCCCNC(=O)COC(=O)c1ccc(-c2nc3ccccc3s2)s1	Mtb FBA inh 79 | Mtb FBA confirm 94 | GDH-TPI counter-2 70
COc1cc(C(=O)N(Cc2cccnc2)Cc2cc3cc4c(cc3[nH]c2=O)OCCO4)cc(OC)c1OC	Mtb FBA inh 28.1 | Mtb FBA confirm 110.3 | GDH-TPI counter-2 87.2
Cc1ccc(C)c(C(=O)Cn2ncc(Cl)c(Cl)c2=O)c1	none
O=C(CCCn1c(SCc2cc(=O)n3cc(Cl)ccc3n2)nc2ccccc2c1=O)NCC1CCCO1 (stereo unspecified)	none
CCn1c(SC)nnc1-c1ccc(S(=O)(=O)N2CCCCC2)cc1	Mtb FBA inh 28 (no result: VHR inh abs) | Mtb FBA confirm 42 | GDH-TPI counter-2 34
CCC(C)NC(=O)c1ccc(CSCc2ccccc2Cl)o1 (stereo unspecified)	none
CCOc1ccc2[nH]c3c(NCCC(C)C)ncnc3c2c1	Mtb FBA inh 49.1 | Mtb FBA confirm inactive | GDH-TPI counter-2 inactive
COc1cc(/C=N/N=C2/NC(=O)C(CC(=O)O)S2)ccc1OCc1cccc(Cl)c1 (stereo unspecified)	none
CCOc1ccc(-c2nc(C#N)c(N3CCN(C)CC3)o2)cc1	Mtb FBA inh 69, GDH-TPI counter-1 33 | Mtb FBA confirm active | GDH-TPI counter-2 active
CCc1ccc([C@@H]2C[C@H]3[C@@H](CN2S(=O)(=O)c2ccc(C)cc2)C(=O)C[C@@H](c2cccc(Cl)c2)N3S(=O)(=O)c2ccc(C)cc2)cc1	none (no result: VHR inh abs, 3CLpro inhibitor, RecA splice inh)
O=C(Nc1cccc2ccccc12)N1CCN(Cc2ccccc2)CC1	Mtb FBA inh 33 | Mtb FBA confirm 96 | GDH-TPI counter-2 74
CCOc1ccc2[nH]c3c(NCCN(C)C)ncnc3c2c1	none
Cc1cccc(OC(C)C(=O)NC2CCS(=O)(=O)C2)c1C (stereo unspecified)	Mtb FBA inh 87.8 (no result: CCHFV vOTU inh) | Mtb FBA confirm 119.5 | GDH-TPI counter-2 82.7
COC(=O)C1CCC(CNC(=O)C(Cc2ccc3c(c2)OCO3)NC(C)=O)CC1 (stereo unspecified)	none (no result: Mtb FBA inh, GDH-TPI counter-1, VHR inh abs, 3CLpro inhibitor, RecA splice inh)
CCO/C=C1/C(=O)N(c2ccccc2OC)C(=O)c2ccccc21	Mtb FBA inh 34.6 | Mtb FBA confirm 95.5 | GDH-TPI counter-2 80.7
CCNc1ncnc2c1cnn2C1CCCO1 (stereo unspecified)	none (no result: VHR inh abs, 3CLpro inhibitor, RecA splice inh)
CCOc1ccc(C(=O)Nc2ccccc2CC)cc1[N+](=O)[O-]	none
C/C(O)=c1/cnc2nc3ccccc3n2c1=O	Mtb FBA inh 29.8 | Mtb FBA confirm inactive | GDH-TPI counter-2 20.9
COc1ccc2c(c1)sc1nc(=O)ccn12	Mtb FBA inh 49.4 | Mtb FBA confirm 117.1 | GDH-TPI counter-2 106.3
Cc1cc(=O)oc2cc(OCCCC[n+]3ccccc3)ccc12	Mtb FBA inh 34.6 | Mtb FBA confirm 168.6 | GDH-TPI counter-2 active
c1ccc2c(c1)c1cccc3ccc4cccc2c4c31	Mtb FBA inh 54.9 (no result: VHR inh abs, 3CLpro inhibitor, RecA splice inh) | Mtb FBA confirm 74.8 | GDH-TPI counter-2 64.1
Fc1ccc(-c2cnc[nH]2)cc1	none
COc1ccc(-c2ccc3c(c2)CN(C(=O)NC2CCCCC2)Cc2cnnn2-3)cc1	Mtb FBA inh 86.4 (no result: GDH-TPI counter-1, VHR inh abs, 3CLpro inhibitor, RecA splice inh) | Mtb FBA confirm 52.3 | GDH-TPI counter-2 41.3
Cc1cc(N/N=C/c2ccc(F)cc2)nc(-n2nc(C)cc2C)n1	none (no result: RecA splice inh)
Cc1ccccc1N(C(=O)c1snc(C(N)=O)c1N)C(C(=O)NC1CCCC1)c1ccco1 (stereo unspecified)	Mtb FBA inh 37.0 | Mtb FBA confirm 134.0 | GDH-TPI counter-2 98.4
COc1ccc2c(=O)c(-c3ccccc3)coc2c1	none
COc1ccc(C)cc1S(=O)(=O)Nc1cccc(-c2cn3cccnc3n2)c1	Mtb FBA inh 89.3 (no result: RecA splice inh) | Mtb FBA confirm inactive | GDH-TPI counter-2 inactive
